# What was measured:
# Test in all cases: DAPPL (digital affinity profiling via proximity ligation, sequencing); 10 mM Tris-HCl pH 7.5, 50 mM NaCl, 1 mM DTT, 4% glycerol, room temperature, 30 min; GST-TFs on glutathione beads, 16-mer random dsDNA library, 0.1% formaldehyde crosslink after washing; high values mean tight binding
# [1] = target: T1, FLI1 (Homo sapiens, UniProt Q01543 1-452); settings: protein: recombinant; tags: N-terminal GST; dsDNA, one strand shown
# T1 sequence: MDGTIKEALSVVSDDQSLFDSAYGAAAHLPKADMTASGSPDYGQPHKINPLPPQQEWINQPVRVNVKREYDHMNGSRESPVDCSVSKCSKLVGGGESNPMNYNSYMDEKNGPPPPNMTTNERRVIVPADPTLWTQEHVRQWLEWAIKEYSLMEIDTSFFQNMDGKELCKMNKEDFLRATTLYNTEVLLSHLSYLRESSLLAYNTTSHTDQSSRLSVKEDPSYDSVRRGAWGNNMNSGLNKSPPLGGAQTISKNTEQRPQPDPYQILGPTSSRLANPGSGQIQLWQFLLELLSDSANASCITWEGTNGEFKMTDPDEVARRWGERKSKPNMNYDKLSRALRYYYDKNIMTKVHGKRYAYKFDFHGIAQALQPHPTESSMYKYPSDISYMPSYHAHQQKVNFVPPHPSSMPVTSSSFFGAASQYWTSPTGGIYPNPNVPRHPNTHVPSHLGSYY
# Method in brief: (§1)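 Sequencing on an Illumina NextSeq500 followed washing, crosslinking with 0.1% formaldehyde, proximity ligation (BsaI/T4 ligase, 1 h, 37 °C) and PCR amplification of pools that had been incubated for 30 min at room temperature with 200 nmole of a random double-stranded 16-mer DNA library in Tris/NaCl/DTT/glycerol buffer. Each pool held DNA-barcoded human transcription factors, expressed in yeast as GST fusions and captured on glutathione beads, plus a tag-only sample. Binding signal is a hexamer's read frequency for a factor divided by its frequency in the tag-only sample.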
# [2] = target: T2, ELK1 (Homo sapiens, UniProt P19419 1-428); settings: protein: recombinant; tags: N-terminal GST; dsDNA, one strand shown
# T2 sequence: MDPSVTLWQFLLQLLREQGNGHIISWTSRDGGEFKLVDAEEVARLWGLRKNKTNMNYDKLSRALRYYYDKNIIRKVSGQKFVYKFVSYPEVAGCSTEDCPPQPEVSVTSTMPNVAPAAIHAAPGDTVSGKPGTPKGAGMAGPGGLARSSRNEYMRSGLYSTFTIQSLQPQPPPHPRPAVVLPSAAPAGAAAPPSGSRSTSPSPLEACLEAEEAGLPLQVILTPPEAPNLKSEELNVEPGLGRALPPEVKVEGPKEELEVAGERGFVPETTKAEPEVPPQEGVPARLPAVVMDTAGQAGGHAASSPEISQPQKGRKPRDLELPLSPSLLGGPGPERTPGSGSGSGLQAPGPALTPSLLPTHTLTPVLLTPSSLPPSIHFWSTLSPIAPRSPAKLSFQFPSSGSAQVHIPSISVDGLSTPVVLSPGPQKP
# Method in brief: as §1
# [3] = target: T3, GABPA (Homo sapiens, UniProt Q06546 1-454); settings: protein: recombinant; tags: N-terminal GST; dsDNA, one strand shown
# T3 sequence: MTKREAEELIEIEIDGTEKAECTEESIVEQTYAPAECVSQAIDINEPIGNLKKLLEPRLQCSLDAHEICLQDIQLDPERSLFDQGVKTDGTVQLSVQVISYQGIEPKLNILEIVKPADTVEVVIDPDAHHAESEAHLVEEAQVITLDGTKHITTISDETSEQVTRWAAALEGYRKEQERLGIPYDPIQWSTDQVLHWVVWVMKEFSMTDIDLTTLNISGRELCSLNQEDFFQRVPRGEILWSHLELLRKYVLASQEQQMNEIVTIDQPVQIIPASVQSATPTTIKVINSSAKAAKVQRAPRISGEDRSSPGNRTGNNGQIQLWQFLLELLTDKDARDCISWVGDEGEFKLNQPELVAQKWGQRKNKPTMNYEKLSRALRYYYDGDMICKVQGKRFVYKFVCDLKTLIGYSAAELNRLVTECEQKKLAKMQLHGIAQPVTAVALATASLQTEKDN
# Method in brief: as §1
# [4] = target: T4, ERG (Homo sapiens, UniProt P11308 1-479); settings: protein: recombinant; tags: N-terminal GST; dsDNA, one strand shown
# T4 sequence: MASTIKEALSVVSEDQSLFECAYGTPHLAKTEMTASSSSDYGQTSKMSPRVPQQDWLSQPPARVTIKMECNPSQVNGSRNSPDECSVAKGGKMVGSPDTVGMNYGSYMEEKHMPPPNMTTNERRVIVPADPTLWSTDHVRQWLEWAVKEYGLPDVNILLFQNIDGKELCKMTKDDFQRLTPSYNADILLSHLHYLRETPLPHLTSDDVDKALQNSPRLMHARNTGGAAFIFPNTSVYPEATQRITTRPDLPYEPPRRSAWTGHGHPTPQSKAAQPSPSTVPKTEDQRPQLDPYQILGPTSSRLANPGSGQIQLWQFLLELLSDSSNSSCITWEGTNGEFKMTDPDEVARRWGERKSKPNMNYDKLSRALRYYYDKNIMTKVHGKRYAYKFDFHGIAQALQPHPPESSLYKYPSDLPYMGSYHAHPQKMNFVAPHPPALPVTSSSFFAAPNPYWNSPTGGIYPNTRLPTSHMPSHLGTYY
# Method in brief: as §1
# [5] = target: ELF1 (Homo sapiens, UniProt P32519 1-619); settings: protein: recombinant; tags: N-terminal GST; dsDNA, one strand shown
# Method in brief: as §1
# [6] = target: T5, EHF (Homo sapiens, UniProt Q9NZC4 1-300); settings: protein: recombinant; tags: N-terminal GST; dsDNA, one strand shown
# T5 sequence: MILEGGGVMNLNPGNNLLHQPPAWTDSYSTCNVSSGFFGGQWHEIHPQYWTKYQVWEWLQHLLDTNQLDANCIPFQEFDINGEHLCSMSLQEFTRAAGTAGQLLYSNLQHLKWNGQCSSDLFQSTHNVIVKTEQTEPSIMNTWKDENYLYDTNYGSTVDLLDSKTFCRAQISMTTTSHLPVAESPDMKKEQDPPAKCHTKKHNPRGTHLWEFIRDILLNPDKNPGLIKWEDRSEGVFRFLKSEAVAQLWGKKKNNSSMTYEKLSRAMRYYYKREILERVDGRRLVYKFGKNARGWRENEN
# Method in brief: as §1
# [7] = target: SPI1 (Homo sapiens, UniProt P17947 1-270); settings: protein: recombinant; tags: N-terminal GST; dsDNA, one strand shown
# Method in brief: as §1
# [8] = target: SPIB (Homo sapiens, UniProt Q01892 1-262); settings: protein: recombinant; tags: N-terminal GST; dsDNA, one strand shown
# Method in brief: as §1
# [9] = target: T6, ELK3 (Homo sapiens, UniProt P41970 1-407); settings: protein: recombinant; tags: N-terminal GST; dsDNA, one strand shown
# T6 sequence: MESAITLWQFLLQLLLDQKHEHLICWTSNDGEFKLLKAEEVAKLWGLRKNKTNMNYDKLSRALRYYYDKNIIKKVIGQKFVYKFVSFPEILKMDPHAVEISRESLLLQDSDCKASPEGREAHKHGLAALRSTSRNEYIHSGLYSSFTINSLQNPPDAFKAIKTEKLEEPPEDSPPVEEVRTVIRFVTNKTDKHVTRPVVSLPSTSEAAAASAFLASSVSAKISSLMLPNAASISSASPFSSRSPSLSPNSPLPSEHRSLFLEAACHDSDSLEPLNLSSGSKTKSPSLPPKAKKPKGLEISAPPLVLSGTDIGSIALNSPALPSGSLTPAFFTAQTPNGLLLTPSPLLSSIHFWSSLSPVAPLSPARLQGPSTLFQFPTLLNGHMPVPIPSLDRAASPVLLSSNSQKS
# Method in brief: as §1
# [10] = target: T7, FEV (Homo sapiens, UniProt Q99581 1-238); settings: protein: recombinant; tags: N-terminal GST; dsDNA, one strand shown
# T7 sequence: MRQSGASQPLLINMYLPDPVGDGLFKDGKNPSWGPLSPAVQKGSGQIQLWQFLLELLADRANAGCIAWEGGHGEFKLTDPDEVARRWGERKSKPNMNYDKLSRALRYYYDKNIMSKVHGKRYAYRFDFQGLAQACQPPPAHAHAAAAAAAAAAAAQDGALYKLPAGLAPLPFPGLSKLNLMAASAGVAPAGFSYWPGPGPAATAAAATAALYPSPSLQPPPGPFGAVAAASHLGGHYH
# Method in brief: as §1
# [11] = target: ETV5 (Homo sapiens, UniProt P41161 1-510); settings: protein: recombinant; tags: N-terminal GST; dsDNA, one strand shown
# Method in brief: as §1
# [12] = target: HSF1 (Homo sapiens, UniProt Q00613 1-529); settings: protein: recombinant; tags: N-terminal GST; chain copies: 3; dsDNA, one strand shown
# Method in brief: as §1
# [13] = target: T8, SPIC (Homo sapiens, UniProt Q8N5J4 1-248); settings: protein: recombinant; tags: N-terminal GST; dsDNA, one strand shown
# T8 sequence: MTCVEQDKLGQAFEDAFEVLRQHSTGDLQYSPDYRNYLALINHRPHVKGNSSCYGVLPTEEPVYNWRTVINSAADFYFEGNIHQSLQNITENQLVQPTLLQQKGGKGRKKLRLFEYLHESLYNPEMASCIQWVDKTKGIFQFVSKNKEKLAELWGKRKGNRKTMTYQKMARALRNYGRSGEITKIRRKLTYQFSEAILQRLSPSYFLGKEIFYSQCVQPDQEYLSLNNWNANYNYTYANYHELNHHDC
# Method in brief: as §1
# [14] = target: ELF4 (Homo sapiens, UniProt Q99607 1-663); settings: protein: recombinant; tags: N-terminal GST; dsDNA, one strand shown
# Method in brief: as §1
# [15] = target: T9, ELK4 (Homo sapiens, UniProt P28324-2 1-405); settings: protein: recombinant; tags: N-terminal GST; dsDNA, one strand shown
# T9 sequence: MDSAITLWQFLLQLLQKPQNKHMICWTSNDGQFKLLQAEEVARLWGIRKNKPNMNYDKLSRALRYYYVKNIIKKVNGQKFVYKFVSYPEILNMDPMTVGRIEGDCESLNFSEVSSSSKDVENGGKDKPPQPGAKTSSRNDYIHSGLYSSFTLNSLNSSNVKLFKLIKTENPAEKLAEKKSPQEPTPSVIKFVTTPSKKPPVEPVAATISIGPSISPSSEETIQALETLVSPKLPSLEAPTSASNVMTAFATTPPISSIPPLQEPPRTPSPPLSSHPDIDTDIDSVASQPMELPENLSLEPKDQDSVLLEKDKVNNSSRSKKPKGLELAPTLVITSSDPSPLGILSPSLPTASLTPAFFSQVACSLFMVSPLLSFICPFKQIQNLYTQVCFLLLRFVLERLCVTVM
# Method in brief: as §1
# [16] = target: T10, ETV2 (Homo sapiens, UniProt O00321 1-342); settings: protein: recombinant; tags: N-terminal GST; dsDNA, one strand shown
# T10 sequence: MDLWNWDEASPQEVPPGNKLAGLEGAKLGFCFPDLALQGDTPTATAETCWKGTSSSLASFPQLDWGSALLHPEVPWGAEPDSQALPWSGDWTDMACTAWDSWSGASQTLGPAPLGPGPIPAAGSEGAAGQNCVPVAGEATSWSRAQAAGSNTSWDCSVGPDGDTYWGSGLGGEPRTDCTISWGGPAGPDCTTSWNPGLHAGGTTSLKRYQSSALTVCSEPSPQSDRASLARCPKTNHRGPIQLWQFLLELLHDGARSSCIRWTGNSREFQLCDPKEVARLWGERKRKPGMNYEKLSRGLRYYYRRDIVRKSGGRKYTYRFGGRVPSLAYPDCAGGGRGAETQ
# Method in brief: as §1
# [17] = target: T11, ELF3 (Homo sapiens, UniProt P78545 1-371); settings: protein: recombinant; tags: N-terminal GST; dsDNA, one strand shown
# T11 sequence: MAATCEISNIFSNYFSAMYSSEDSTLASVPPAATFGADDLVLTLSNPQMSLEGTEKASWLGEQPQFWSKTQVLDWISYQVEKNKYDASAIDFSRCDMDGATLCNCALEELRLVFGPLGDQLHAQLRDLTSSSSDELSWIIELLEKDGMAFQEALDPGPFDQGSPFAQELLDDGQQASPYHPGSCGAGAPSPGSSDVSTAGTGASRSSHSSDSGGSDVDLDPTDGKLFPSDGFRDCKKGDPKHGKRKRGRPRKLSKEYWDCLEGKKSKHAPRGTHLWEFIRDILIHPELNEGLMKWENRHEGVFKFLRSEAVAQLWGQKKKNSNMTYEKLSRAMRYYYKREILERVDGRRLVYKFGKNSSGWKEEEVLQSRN
# Method in brief: as §1
# [18] = target: CRX (Homo sapiens, UniProt O43186 1-299); settings: protein: recombinant; tags: N-terminal GST; dsDNA, one strand shown
# Method in brief: as §1
# [19] = target: ETV1 (Homo sapiens, UniProt P50549 1-477); settings: protein: recombinant; tags: N-terminal GST; dsDNA, one strand shown
# Method in brief: as §1
# ETV1, sequence (P50549 whole entry): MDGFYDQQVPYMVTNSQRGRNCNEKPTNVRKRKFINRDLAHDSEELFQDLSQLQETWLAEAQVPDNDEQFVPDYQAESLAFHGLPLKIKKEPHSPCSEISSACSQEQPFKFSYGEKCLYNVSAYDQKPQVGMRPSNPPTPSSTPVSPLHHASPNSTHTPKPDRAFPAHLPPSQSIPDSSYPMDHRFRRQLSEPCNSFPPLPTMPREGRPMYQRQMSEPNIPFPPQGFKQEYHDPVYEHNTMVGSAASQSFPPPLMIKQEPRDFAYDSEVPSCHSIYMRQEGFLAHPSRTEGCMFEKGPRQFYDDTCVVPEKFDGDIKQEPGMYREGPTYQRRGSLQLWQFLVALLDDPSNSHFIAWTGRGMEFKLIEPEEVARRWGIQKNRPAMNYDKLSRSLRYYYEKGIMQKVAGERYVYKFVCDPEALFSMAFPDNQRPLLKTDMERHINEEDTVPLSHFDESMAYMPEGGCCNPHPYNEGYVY
# SPIB, sequence (Q01892 whole entry): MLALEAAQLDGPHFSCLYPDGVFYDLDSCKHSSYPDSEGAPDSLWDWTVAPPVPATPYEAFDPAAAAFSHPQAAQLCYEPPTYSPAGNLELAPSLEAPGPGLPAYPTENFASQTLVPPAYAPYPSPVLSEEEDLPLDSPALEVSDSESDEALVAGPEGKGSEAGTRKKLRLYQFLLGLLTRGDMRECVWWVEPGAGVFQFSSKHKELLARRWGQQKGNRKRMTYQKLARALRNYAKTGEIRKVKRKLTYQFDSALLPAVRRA
# ELF4, sequence (Q99607 whole entry): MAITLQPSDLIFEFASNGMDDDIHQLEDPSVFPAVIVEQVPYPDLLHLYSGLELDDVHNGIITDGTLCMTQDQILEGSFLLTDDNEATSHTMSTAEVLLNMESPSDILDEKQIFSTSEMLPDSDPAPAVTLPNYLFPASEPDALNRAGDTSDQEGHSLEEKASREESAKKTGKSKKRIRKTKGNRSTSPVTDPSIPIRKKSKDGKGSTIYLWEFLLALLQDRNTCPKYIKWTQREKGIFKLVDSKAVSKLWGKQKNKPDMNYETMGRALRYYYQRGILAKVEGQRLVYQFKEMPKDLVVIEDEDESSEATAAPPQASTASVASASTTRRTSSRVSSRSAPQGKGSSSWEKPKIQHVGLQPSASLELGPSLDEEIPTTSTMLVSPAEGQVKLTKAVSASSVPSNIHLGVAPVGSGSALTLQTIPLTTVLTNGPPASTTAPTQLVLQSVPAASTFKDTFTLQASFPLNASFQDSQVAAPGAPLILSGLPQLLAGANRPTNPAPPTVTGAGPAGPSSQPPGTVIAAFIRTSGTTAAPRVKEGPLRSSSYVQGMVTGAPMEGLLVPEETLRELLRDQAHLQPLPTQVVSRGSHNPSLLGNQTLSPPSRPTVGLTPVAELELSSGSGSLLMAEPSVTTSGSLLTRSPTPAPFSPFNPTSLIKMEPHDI
# ETV5, sequence (P41161 whole entry): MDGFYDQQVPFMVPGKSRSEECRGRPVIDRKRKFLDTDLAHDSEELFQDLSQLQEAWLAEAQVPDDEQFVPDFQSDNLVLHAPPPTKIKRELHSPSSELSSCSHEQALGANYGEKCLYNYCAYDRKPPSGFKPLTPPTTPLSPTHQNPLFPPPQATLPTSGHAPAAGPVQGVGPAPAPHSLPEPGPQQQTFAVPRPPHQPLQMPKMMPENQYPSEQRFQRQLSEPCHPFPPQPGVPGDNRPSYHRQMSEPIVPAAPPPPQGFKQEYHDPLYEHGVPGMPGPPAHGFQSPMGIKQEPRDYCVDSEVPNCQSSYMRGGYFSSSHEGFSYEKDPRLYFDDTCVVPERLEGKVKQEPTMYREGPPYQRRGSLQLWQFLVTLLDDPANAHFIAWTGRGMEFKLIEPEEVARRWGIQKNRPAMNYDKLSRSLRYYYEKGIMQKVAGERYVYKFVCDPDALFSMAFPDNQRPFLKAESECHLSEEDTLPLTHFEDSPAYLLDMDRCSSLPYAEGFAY
# ELF1, sequence (P32519 whole entry): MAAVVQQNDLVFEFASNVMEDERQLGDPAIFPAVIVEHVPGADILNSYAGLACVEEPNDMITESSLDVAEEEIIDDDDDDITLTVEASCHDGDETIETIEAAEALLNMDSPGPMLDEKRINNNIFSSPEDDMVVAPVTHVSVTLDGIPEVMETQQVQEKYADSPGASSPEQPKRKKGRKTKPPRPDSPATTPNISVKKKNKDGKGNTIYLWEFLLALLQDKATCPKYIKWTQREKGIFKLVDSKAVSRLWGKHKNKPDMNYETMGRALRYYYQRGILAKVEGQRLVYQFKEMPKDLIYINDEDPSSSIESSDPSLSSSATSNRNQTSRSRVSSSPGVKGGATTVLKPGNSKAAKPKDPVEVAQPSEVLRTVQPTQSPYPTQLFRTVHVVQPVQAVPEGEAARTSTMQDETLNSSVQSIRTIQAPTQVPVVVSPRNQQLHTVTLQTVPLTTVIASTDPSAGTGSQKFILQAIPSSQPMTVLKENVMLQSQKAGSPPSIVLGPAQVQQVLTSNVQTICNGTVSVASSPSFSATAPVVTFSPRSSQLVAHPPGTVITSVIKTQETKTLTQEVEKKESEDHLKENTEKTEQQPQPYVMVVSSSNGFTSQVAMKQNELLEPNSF
# CRX, sequence (O43186 whole entry): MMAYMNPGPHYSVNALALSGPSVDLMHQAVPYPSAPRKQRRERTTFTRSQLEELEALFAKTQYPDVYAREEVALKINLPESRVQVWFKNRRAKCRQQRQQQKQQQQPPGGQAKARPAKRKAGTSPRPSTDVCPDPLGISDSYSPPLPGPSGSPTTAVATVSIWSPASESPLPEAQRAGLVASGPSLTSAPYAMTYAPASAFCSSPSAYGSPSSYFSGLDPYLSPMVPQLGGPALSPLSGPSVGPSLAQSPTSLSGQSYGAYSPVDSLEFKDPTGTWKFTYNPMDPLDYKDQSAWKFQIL
# HSF1, sequence (Q00613 whole entry): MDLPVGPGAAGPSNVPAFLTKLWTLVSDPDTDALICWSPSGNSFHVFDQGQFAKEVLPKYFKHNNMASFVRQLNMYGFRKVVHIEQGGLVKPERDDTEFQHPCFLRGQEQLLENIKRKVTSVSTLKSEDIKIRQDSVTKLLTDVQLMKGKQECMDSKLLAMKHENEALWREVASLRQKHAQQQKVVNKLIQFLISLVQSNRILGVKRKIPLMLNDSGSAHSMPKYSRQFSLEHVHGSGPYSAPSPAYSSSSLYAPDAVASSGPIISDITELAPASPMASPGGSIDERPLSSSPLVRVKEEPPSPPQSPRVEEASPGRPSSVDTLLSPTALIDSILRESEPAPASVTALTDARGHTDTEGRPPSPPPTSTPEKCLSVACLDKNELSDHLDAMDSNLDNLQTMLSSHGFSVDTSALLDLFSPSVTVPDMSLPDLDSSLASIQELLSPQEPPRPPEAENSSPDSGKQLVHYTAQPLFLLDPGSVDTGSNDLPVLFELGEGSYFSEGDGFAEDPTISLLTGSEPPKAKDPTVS
sequence,measurement,setting,value
TATTCC,binding signal,[1],"1.65 fold enrichment (6-mer frequency, TF over GST control)"
same,binding signal,[2],"1.68 fold enrichment (6-mer frequency, TF over GST control)"
same,binding signal,[3],"1.6 fold enrichment (6-mer frequency, TF over GST control)"
same,binding signal,[4],"1.52 fold enrichment (6-mer frequency, TF over GST control)"
same,binding signal,[5],"1.59 fold enrichment (6-mer frequency, TF over GST control)"
same,binding signal,[6],"1.58 fold enrichment (6-mer frequency, TF over GST control)"
same,binding signal,[7],"1.48 fold enrichment (6-mer frequency, TF over GST control)"
same,binding signal,[8],"1.49 fold enrichment (6-mer frequency, TF over GST control)"
same,binding signal,[9],"1.56 fold enrichment (6-mer frequency, TF over GST control)"
same,binding signal,[10],"1.61 fold enrichment (6-mer frequency, TF over GST control)"
same,binding signal,[11],"1.72 fold enrichment (6-mer frequency, TF over GST control)"
same,binding signal,[12],"2.11 fold enrichment (6-mer frequency, TF over GST control)"
same,binding signal,[13],"1.74 fold enrichment (6-mer frequency, TF over GST control)"
same,binding signal,[14],"1.62 fold enrichment (6-mer frequency, TF over GST control)"
same,binding signal,[15],"1.44 fold enrichment (6-mer frequency, TF over GST control)"
same,binding signal,[16],"1.68 fold enrichment (6-mer frequency, TF over GST control)"
same,binding signal,[17],"1.5 fold enrichment (6-mer frequency, TF over GST control)"
same,binding signal,[18],"1.77 fold enrichment (6-mer frequency, TF over GST control)"
same,binding signal,[19],"1.52 fold enrichment (6-mer frequency, TF over GST control)"
